The record followed here is PubChem BioAssay (NCATS).

Records with an inconclusive call do not appear. Calls of active or inactive are those of the source. Unless noted, calls follow the shape of the dose curve; as a rule, active = well fitted curve in the direction sought with a large enough effect; inconclusive = small, poorly fitted or top-dose-only effect, or another doubt; inactive = no such curve, though single readings can be large; an effect the other way counts as inactive or inconclusive.

For assay [1], the target named is Calcium and integrin-binding protein 1 (Homo sapiens) (UniProt Q99828). The experiment in a line: Primary qHTS for Identification of Calcium Integrin Binding Protein 1 (CIB1) Competitor (AID 1508620).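 Also: GST tagged CIB1 binding a fluorescein labelled alphaIIb integrin peptide tracer; top concentration of the series differs between compounds; % is scaled to controls: 0 for no effect and ±100 for the full control effect.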 Summed up:
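Fluorescence polarization competition: GST-tagged CIB1 (1 uM final) preincubated with compound 15 min at room temperature, then FITC-labelled alphaIIb peptide (100 nM final) added. After 15 min at room temperature, polarization read at Ex 480/Em 540.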
(In general: qHTS replaces the single test concentration by a dilution series.)

A short description of assay [2]: Primary qHTS for inhibitors of nuclear receptor binding SET domain protein 2 (NSD2) in an isogenic RCH-ACV NSD2 p.E1099K mutant (9B) (AID 1645876). Also: potency is read from the fitted curve at half-maximal effect; nearly all actives have a fitted effect of over 70% in size.
Assay [3] can be described thus: Primary qHTS for inhibitors of nuclear receptor binding SET domain protein 2 (NSD2) in an RCH-ACV wild type WT cells (2C) (AID 1645877). Also: potency is read from the fitted curve at half-maximal effect; nearly all actives have a fitted effect of over 70% in size.
The target of assay [4] is Catechol O-methyltransferase (Homo sapiens) (UniProt P21964). The assay is described as follows: Confirmatory Screen for Target Class Profiling of Small Molecule Inhibitors of Methyltransferases (AID 1745852; calls by dose curve; also: potency is read from the fitted curve at half-maximal effect). As to conditions: MTase-Glo luminescence, SAH detection, recombinant enzyme; measured here: COMT max response; stronger effect = lower value.
In assay [5] the target is Guanidinoacetate N-methyltransferase (Homo sapiens) (UniProt Q14353). The description is as above. The following applies: MTase-Glo luminescence, SAH detection, recombinant enzyme; activity change, negative = inhibition: at 57.3 µM (top of the series).
In assay [6] the target is Nicotinamide N-methyltransferase (Homo sapiens) (UniProt P40261). The description is as above. As to conditions: MTase-Glo luminescence, SAH detection, recombinant enzyme; measured here: NNMT max response; stronger effect = lower value.
Assay [7] has as its target Phenylethanolamine N-methyltransferase (Homo sapiens) (UniProt P11086). The description is as above. The following applies: MTase-Glo luminescence, SAH detection, recombinant enzyme; measured here: PNMT max response; stronger effect = lower value.
Assay [8] deals with Glutathione peroxidase 1 (Homo sapiens) (UniProt P07203). The assay is described as follows: Primary qHTS Assay for Inhibitors of Recombinant Selenoprotein Glutathione Peroxidase 1 (GPX1) (AID 1845191). Also: nearly all actives have a fitted effect of over 65% in size. Summed up:
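GR-coupled assay: compounds preincubated 30 min at room temperature with GPX1, then reaction started with CHP; final 10 nM GPX1, 1 mM GSH, 0.5 mM CHP, 0.5 mM NADPH, 100 nM GR, 0.01% BSA, pH 7.5 Tris buffer. NADPH fluorescence (340/450 nm) read at 0 and 15 min.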

Assay [9] has as its target Rap guanine nucleotide exchange factor 3 (Homo sapiens) (UniProt O95398). The assay is described as follows: Confirmatory qHTS for agonist of cAMP-regulated guanine nucleotide exchange factor 3 (EPAC1) (AID 1645881).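 Also: EPAC1 catalysed release of BODIPY-GDP from Rap1B seen as fluorescence loss; 100% = effect of cAMP agonist control; nearly all actives have a fitted effect of over 75% in size.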
For assay [10], the target named is Rap guanine nucleotide exchange factor 4 (Homo sapiens) (UniProt Q8WZA2). The assay is described as follows: Confirmatory qHTS for agonist of cAMP-regulated guanine nucleotide exchange factor 4 (EPAC2) (AID 1645884). Also: % is scaled to controls: 0 for no effect and ±100 for the full control effect; nearly all actives have a fitted effect of over 65% in size.
Assay [11] has the same target. The experiment in a line: Confirmatory qHTS for antagonist of cAMP-regulated guanine nucleotide exchange factor 4 (EPAC2) (AID 1645885). Also: nearly all actives have a fitted effect of over 25% in size. Also: potency is read from the fitted curve at half-maximal effect.
Assay [12] has as its target Rap guanine nucleotide exchange factor 3 (Homo sapiens) (UniProt O95398). The assay is described as follows: Counterscreen qHTS for antagonist of cAMP-regulated guanine nucleotide exchange factor 3 (EPAC1) (AID 1645888).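 Also: fluorescence loss as bound BODIPY-GDP is released from Rap1B; % of control where 0% means no effect.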 In short, it runs like this: (§1)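 Rap1B–BODIPY-GDP (250 nM) with 50 uM GDP; compounds pin-transferred to 9.74 nM–152 uM final (activator) or from 7.32 nM upwards (inhibitor). Fluorescence Ex/Em 480/540 nm read at 5 and 30 min, then after adding cAMP or buffer, at room temperature.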
Background: Counterscreens check selectivity or assay interference.

Assay [13] shares this target. The experiment in a line: Confirmatory qHTS for antagonist of cAMP-regulated guanine nucleotide exchange factor 3 (EPAC1) (AID 1645880). Also: nearly all actives have a fitted effect of over 55% in size. Also: potency is read from the fitted curve at half-maximal effect.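 As to activity, negative = inhibition: plate controls were DMSO only for no effect and full effect of the ATA control for full effect.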 Summed up: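 Nucleotide exchange uses 100 nM EPAC1, 250 nM RAP1B-BODIPY-GDP and 50 uM GDP, with compounds in a concentration-titration series. After 5 min at room temperature, fluorescence (480 nm ex/540 nm em) is read every 5 min for 30 min. Data are normalized to control ATA and DMSO.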

Assay [14] has as its target N-terminal Xaa-Pro-Lys N-methyltransferase 1 (Homo sapiens) (UniProt Q9BV86). The assay is described as follows: Confirmatory qHTS for Inhibitors of N-terminal methyltransferase 1 (NTMT1): MTaseGlo Assay (AID 1645874). Also: nearly all actives have a fitted effect of over 65% in size. Also: potency is read from the fitted curve at half-maximal effect.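 As to activity change, negative = inhibition: luminescence from SAH made as NTMT1 methylates SPKRIA peptide using SAM; 0% = DMSO control and -100% = no-enzyme control.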 In short, it runs like this: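 Luminescent MTase-Glo read-out of SAH. 125 nM NTMT1, 100 uM SAM, 1 uM SPKRIA substrate, 30 min RT reaction after 15 min compound preincubation. Normalized to no-enzyme and DMSO controls; Hill fit.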

For assay [15], the target named is Lysosomal acid glucosylceramidase (Homo sapiens) (UniProt P04062). The assay is described as follows: Glucocerebrosidase-p2 (AID 348; in the data active = potency below about 10 µM; also: potency is read from the fitted curve at half-maximal effect). The following applies: purified GBA, blue fluorogenic substrate, 40 min. In short, it runs like this:
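Compounds titrated from 0.6 nM upwards against 0.2 nM enzyme in pH 5.9 citric acid/KH2PO4, taurocholate, tween-20; blue fluorogenic substrate 80 uM, 40 min room temperature, stopped and read Ex 365/Em 440 for AC50.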

Assay [16] in a line: AP1 Signaling Pathway (AID 357; active = well fitted curve in either direction with a large enough effect, not every such curve was filed as active;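 also: ME-180 reporter cells stimulated with EGF at its EC50 level; % is scaled to controls: 0 for no effect and ±100 for the full control effect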). As to conditions: ME-180 AP-1-bla reporter, EGF-induced, beta-lactamase ratio, 5 h; at 7.69 µM (top of the series) unless noted. In short, it runs like this:
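Titration-series screen for positive or negative modulators of EC50 EGF-induced signaling in ME-180 cells carrying an AP-1-driven beta-lactamase reporter. After 5 hours at 37 degrees Celsius, CCF4 460nm/530nm emission ratio gave %Activity; AC50 values derived.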

The target of assay [17] is Cytochrome P450 1A2 (Homo sapiens) (UniProt P05177). The assay is described as follows: p450-cyp1a2 (AID 410; calls by dose curve; also: potency is read from the fitted curve at half-maximal effect). Summed up:
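Inhibition was calculated relative to 57 uM furafylline (full inhibition). The reaction used human CYP1A2 at 20nM with Luciferin-ME at its Km, 100uM, driven by an NADPH-regenerating system for 60 min at room temperature.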

Assay [18] can be described thus: NFAT Signaling Pathway (AID 444; active = well fitted curve in either direction with a large enough effect, not every such curve was filed as active;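 also: carbachol stimulus at about its EC50 of 1 µM final; % is scaled to controls: 0 for no effect and ±100 for the full control effect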). As to conditions: Jurkat NFAT-bla M1, carbachol, beta-lactamase ratio, 5 h; at 7.69 µM (top of the series) unless noted. Summed up:
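Jurkat cells with NFAT-driven β-lactamase reporter and co-expressed M1 receptor, stimulated with carbachol (final 1 uM, ~EC50), compound titration, 5 h at 37 °C. CCF4 loaded 1 h at RT; 460/530 nm ratio gave %activity and AC50.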

Assay [19] in a line: Stat Signaling Pathway (AID 446; active = well fitted curve in either direction with a large enough effect, not every such curve was filed as active;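 also: ME-180 cervical cancer cells given 40 pM IL-6 alongside compound; SIE-controlled beta-lactamase reporter measured as 460/530 nm FRET emission ratio; % is scaled to controls: 0 for no effect and ±100 for the full control effect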). As to conditions: ME-180 SIE beta-lactamase reporter, IL-6 stimulated, 5 h; at 7.69 µM (top of the series) unless noted. Summed up: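 ME-180 SIE-bla cells; overnight plating; cpd + IL-6 40 pM, 5 h, 37 C; LiveBLAzer 2.5 h RT; 460/530 nm emission ratio. Normalized to 300 pM IL-6 and 125 nM JAK inhibitor controls.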
In assay [20] the target is Glucocorticoid receptor (Homo sapiens) (UniProt P04150). The assay is described as follows: GR-GFP Redistribution (AID 450;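 active = compounds whose dose series gives a full or clear partial fitted curve of increased nuclear translocation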; also: potency is read from the fitted curve at half-maximal effect). As to conditions: U2OS GR-GFP nuclear translocation, laser cytometry, 2 h.
Assay [21] shares this target. The experiment in a line: GR-EFC Redistribution (AID 451; calls by dose curve; also: potency is read from the fitted curve at half-maximal effect). The following applies: CHO-K1 GR-EFC translocation, beta-gal luminescence, 2 h. Summed up:
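CHO-K1 cells expressing nuclear EA and GR-ED fragments of b-gal; compounds titrated up to 46 uM final, 2 h at 37 C. GR nuclear translocation read as complemented b-gal luminescence after 1 h RT detection.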

Assay [22] has as its target Mitogen-activated protein kinase 10 (Mus musculus) (UniProt Q61831). The assay is described as follows: JNK3 AlphaScreen Assay (AID 530; active = well fitted curve in either direction with a large enough effect, not every such curve was filed as active). In short, it runs like this:
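qHTS format: compounds tested as titrations against IL-1beta/TNF-alpha-activated HepG2 lysate JNK3 with biotin-GST-cJun substrate and 10 uM ATP at room temperature. Loss of anti-phospho-cJun AlphaScreen signal indicates inhibition.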
For orientation: Alpha assays give light when donor and acceptor beads are brought close together.

The target in assay [23] is Cytochrome P450 3A4 (Homo sapiens) (UniProt P08684). The experiment in a line: qHTS Assay for Activators of Cytochrome P450 3A4 (AID 885). Also: nearly all actives have a fitted effect of over 65% in size. In short, it runs like this: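 20nM CYP3A4 + 25uM Luciferin-PPXE (=KM), 200mM KPO4; cpd 10 min RT; NADPH regen, 60 min RT; stop w/ detection buffer, 20 min; luminescence. Normalized to 57 uM ketoconazole.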
The target in assay [24] is Cytochrome P450 2D6 (Homo sapiens) (UniProt P10635). The experiment in a line: qHTS Assay for Inhibitors and Substrates of Cytochrome P450 2D6 (AID 891). Also: potency is read from the fitted curve at half-maximal effect; nearly all actives have a fitted effect of over 60% in size. Summed up:
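Human CYP2D6 (5 nM) with 30 uM Luciferin-ME EGE (at Km) in 100 mM KPO4, compound preincubated 10 min, then NADPH regeneration system for 60 min at room temperature. Luciferin read by luminescence; normalized to 1.43 uM quinidine.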

In assay [25] the target is Cytochrome P450 2C19 (Homo sapiens) (UniProt P33261). The experiment in a line: qHTS Assay for Inhibitors and Substrates of Cytochrome P450 2C19 (AID 899). Also: potency is read from the fitted curve at half-maximal effect; nearly all actives have a fitted effect of over 60% in size. In short, it runs like this: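 5 nM human CYP2C19 with 10uM Luciferin-H EGE (at KM) in 50mM KPO4, compound preincubated 10 min at 37C, then NADPH regeneration for 60 min at 37C. Luciferin read by luminescence after detection reagent; normalized to 57uM ketoconazole as full inhibition.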

Assay [26] addresses Dual specificity protein kinase CLK4 (Homo sapiens) (UniProt Q9HAZ1). The experiment in a line: qHTS Assay for Inhibitors of CDC-like Kinase 4 (Kinase-Glo Assay) (AID 1770). Summed up:
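Inhibition was judged from remaining ATP, measured by Ultra-Glo luciferase bioluminescence after Clk4 (25 nM) had acted on RS peptide at 1 uM ATP for 4.5 hours, room temperature.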

Assay [27] shares this target. The experiment in a line: qHTS Assay for Inhibitors of CDC-like Kinase 4 (ADP-Glo Assay) (AID 1771). Also: potency is read from the fitted curve at half-maximal effect; nearly all actives have a fitted effect of over 70% in size. Summed up:
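Kinase reaction: Clk4 at 25 nM, RS repeat peptide substrate at 100 uM, ATP at 1 uM, 1 hr, room temperature. Product ADP detected as luciferase signal via ADP-Glo.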

In assay [28] the target is Ubiquitin carboxyl-terminal hydrolase 1 (Homo sapiens) (UniProt O94782). The assay is described as follows: Inhibitors of USP1/UAF1: Pilot qHTS (AID 504865).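 Also: rhodamine fluorescence freed from ubiquitin-rhodamine substrate followed over time; top concentration of the series differs between compounds; % is scaled to controls: 0 for no effect and ±100 for the full control effect; nearly all actives have a fitted effect of over 35% in size.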 In short, it runs like this: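 Kinetic fluorescence assay: 1nM USP1/UAF1, 15 min compound preincubation, then 150nM Ub-Rho; 480/540 nm.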
Assay [29] in a line: Primary qHTS for small molecule stabilizers of the endoplasmic reticulum resident proteome: Secreted ER Calcium Modulated Protein (SERCaMP) assay (AID 1508630). Also: % is scaled to controls: 0 for no effect and ±100 for the full control effect. Summed up: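 GLuc-SERCaMP-expressing SH-SY5Y cells, pretreated 16 h with compound, are challenged with thapsigargin to empty ER calcium stores; after 4 h, coelenterazine is added directly to the medium and luminescence is imaged.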

The target in assay [30] is Rap guanine nucleotide exchange factor 3 (Homo sapiens) (UniProt O95398). The assay is described as follows: Counterscreen qHTS for agonist of cAMP-regulated guanine nucleotide exchange factor 3 (EPAC1) (AID 1645889). Also: % of control where 0% means no effect; nearly all actives have a fitted effect of over 40% in size. In short, it runs like this: as §1
Rap guanine nucleotide exchange factor 3 (Homo sapiens), sequence (O95398 whole entry, looked up): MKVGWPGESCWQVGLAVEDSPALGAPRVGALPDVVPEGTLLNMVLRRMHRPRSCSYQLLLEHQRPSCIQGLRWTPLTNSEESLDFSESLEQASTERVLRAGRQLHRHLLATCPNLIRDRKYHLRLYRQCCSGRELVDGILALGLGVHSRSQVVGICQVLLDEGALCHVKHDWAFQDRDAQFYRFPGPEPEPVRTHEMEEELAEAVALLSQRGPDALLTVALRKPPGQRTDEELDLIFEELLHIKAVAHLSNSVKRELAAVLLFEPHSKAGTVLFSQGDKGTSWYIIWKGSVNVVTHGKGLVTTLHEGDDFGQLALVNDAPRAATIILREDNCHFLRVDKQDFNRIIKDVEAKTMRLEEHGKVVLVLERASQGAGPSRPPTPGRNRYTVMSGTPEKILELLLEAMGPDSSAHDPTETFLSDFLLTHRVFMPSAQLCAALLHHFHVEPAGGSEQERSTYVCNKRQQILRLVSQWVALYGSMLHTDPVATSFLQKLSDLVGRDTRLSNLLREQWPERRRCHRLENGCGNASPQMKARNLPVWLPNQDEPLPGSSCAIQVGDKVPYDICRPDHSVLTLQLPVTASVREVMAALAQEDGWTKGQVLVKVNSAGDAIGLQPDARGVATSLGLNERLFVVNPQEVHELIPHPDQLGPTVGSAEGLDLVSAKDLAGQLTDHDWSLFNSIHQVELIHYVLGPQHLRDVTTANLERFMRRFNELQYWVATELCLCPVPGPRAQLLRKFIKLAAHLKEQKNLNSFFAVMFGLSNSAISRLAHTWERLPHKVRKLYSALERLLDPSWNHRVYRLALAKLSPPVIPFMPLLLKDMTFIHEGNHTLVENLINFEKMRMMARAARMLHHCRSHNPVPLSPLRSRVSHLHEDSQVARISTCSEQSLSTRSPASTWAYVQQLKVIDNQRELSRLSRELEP

Calcium and integrin-binding protein 1 (Homo sapiens), sequence (Q99828 whole entry, looked up): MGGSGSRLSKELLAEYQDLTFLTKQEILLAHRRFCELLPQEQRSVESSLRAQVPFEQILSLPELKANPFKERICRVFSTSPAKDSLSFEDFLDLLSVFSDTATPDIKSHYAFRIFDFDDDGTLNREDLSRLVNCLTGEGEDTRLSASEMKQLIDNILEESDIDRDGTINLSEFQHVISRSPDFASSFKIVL
N-terminal Xaa-Pro-Lys N-methyltransferase 1 (Homo sapiens), sequence (Q9BV86 whole entry, looked up): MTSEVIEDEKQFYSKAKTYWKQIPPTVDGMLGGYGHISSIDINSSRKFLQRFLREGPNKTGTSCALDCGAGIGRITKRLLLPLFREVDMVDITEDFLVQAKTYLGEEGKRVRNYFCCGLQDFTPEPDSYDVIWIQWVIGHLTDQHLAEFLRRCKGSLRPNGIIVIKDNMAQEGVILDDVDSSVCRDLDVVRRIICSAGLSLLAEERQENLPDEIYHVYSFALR
Rap guanine nucleotide exchange factor 4 (Homo sapiens), sequence (Q8WZA2 whole entry, looked up): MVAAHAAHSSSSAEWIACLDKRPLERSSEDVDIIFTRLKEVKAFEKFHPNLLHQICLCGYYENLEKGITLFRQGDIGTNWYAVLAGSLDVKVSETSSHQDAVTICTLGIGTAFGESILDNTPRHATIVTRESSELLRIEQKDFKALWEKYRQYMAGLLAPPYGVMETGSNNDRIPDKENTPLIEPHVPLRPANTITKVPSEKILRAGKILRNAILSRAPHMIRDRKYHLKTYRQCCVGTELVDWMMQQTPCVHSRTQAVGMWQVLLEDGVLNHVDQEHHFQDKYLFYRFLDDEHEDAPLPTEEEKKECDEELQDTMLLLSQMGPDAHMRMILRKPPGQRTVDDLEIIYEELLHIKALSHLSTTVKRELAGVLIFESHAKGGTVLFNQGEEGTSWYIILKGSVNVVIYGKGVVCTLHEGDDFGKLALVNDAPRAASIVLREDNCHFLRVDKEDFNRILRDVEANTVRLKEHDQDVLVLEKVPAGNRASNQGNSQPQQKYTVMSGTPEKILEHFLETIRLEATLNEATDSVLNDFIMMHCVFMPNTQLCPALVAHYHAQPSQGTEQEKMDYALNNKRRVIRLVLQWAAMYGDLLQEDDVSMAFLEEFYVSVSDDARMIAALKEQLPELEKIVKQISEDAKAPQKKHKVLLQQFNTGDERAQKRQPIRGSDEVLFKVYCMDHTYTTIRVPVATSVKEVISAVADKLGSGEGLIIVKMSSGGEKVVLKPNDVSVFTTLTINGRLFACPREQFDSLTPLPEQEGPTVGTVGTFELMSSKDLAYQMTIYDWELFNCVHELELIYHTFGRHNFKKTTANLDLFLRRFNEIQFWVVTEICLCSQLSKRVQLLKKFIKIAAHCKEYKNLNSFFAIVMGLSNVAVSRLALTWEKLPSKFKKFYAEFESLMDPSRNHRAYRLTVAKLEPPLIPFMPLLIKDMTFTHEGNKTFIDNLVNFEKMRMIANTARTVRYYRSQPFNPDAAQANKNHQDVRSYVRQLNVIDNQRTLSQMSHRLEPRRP
Dual specificity protein kinase CLK4 (Homo sapiens), sequence (Q9HAZ1 whole entry, looked up): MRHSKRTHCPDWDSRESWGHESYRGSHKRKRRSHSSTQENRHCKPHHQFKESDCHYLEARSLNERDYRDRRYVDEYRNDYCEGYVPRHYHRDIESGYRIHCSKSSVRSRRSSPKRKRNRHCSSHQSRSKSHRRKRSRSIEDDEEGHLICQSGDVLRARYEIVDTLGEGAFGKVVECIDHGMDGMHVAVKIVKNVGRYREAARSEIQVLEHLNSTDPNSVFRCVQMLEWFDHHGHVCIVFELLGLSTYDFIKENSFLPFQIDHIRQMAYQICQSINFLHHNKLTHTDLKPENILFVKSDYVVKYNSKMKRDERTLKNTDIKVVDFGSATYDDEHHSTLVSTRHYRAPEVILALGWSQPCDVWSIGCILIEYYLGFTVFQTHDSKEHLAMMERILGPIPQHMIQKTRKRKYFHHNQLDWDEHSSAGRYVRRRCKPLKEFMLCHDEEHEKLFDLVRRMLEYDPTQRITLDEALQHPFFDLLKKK
Glucocorticoid receptor (Homo sapiens), sequence (P04150 whole entry, looked up): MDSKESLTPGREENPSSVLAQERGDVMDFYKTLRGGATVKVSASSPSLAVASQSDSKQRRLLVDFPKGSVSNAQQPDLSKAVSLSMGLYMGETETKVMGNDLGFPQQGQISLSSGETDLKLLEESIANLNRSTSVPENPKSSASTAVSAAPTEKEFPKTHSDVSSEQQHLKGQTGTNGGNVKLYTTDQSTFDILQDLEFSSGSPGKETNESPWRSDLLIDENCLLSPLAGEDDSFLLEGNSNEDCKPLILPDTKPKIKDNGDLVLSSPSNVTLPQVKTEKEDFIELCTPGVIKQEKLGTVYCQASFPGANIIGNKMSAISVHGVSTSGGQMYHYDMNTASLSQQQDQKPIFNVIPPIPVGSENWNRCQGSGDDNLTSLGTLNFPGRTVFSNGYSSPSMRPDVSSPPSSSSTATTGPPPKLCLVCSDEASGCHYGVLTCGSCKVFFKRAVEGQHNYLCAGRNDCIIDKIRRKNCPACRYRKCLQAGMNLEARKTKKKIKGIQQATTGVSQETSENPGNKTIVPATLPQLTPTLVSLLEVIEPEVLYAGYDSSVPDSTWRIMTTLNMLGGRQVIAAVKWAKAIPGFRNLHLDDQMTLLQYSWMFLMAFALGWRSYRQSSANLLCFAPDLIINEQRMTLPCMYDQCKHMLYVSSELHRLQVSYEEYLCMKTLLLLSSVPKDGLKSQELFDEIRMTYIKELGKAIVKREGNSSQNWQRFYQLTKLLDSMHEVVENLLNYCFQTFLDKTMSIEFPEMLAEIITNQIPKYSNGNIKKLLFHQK
Cytochrome P450 3A4 (Homo sapiens), sequence (P08684 whole entry, looked up): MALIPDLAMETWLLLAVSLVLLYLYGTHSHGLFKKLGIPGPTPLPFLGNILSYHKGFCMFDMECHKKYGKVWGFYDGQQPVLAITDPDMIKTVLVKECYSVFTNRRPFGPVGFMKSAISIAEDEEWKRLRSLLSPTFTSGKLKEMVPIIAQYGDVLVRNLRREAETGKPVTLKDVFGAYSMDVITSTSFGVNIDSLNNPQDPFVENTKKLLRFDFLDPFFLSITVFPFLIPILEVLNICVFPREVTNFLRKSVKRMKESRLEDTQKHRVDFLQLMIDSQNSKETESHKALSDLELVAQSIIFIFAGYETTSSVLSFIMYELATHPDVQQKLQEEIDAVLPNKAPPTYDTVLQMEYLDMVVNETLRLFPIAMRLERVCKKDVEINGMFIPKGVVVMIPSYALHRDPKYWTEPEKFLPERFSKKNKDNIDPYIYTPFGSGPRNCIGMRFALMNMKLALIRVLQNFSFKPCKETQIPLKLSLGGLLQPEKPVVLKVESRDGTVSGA
Cytochrome P450 2D6 (Homo sapiens), sequence (P10635 whole entry, looked up): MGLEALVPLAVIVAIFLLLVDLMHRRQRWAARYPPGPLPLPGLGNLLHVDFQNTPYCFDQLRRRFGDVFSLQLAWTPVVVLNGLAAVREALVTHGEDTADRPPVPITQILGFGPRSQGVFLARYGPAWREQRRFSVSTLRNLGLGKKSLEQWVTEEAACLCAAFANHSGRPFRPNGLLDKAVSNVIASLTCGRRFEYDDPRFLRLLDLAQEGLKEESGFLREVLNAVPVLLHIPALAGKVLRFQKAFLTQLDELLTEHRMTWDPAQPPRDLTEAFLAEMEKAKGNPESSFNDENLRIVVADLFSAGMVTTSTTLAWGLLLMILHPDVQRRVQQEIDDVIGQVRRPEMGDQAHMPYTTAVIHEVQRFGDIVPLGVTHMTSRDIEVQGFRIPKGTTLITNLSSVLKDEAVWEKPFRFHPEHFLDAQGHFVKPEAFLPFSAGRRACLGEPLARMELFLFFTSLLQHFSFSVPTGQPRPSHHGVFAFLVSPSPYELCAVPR
Nicotinamide N-methyltransferase (Homo sapiens), sequence (P40261 whole entry, looked up): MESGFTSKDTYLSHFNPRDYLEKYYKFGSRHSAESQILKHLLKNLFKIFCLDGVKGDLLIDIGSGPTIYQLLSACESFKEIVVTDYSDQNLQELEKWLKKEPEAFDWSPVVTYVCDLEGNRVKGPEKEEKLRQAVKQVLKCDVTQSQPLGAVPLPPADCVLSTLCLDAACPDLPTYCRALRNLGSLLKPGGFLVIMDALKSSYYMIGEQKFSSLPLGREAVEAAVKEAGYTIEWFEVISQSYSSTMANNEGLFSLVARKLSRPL

With `CN(Cc1cccs1)c1ncnc2ccc(-c3ccc4c(c3)OCO4)cc12`, the Potency result in assay [1] and in [8] was “inactive” in each case. Further, the Potency in assay [2] was 20.6 µM (active); in assay [3], 20.6 µM (active); in assay [5], 12.1 µM (active). For the same molecule, the results for the activity in [4], in [6] and in [7] were -85.9%, -70.6% and -84.2%, respectively.
Turning to `Nc1ncnc2c1C(c1ccccc1)c1c(ccc3ccccc13)O2` (centres undefined), the Potency result in assay [1] and in assay [11] was “inactive” each time. For the same molecule, the outcome in assay [9], in assay [10] and in assay [12] was “inactive” throughout.
`O=C1Cc2cc(S(=O)(=O)N3CCNCC3)ccc2N1`: the Potency result in [1] and in assay [13] was “inactive” in each case. Moreover, the outcome in assay [9] and in assay [12] was “inactive” in each case. Moreover, the activation in [10] is 3.97% [at 17.1 µM] (inactive). Further, in [11], the activity change, negative = inhibition was 9.22% [at 12.7 µM] (inactive).
With `Cc1ccsc1CN(C)c1ncnc2ccc(-c3ccc([C@@H](C)O)o3)cc12`, the Potency result in assay [1] was “inactive”. For the same molecule, in assay [14], the Potency is 6.49 µM (active).
As for `CN(Cc1ccco1)c1ncnc2ccc(-c3ccccc3Cl)cc12`, the Potency in [15] is > 11.4 µM (inactive); in assay [17], 2 µM (active); in assay [20], > 46 µM (inactive); in assay [21], > 46 µM (inactive); in assay [24], 7.94 µM (active); in [25] it was 3.16 µM (active). Moreover, the Potency in [26] and in assay [27] was 14.1 µM (active) in each case. Moreover, the activity change, negative = inhibition in assay [16] is -12% (inactive); in assay [18] it was -13.6% (inactive). Besides, the activity, negative = inhibition in assay [19] was 11.7% (inactive). Also, the outcome in assay [22], in [9] and in assay [10] was “inactive” throughout. Moreover, the Potency entry in assay [23], in assay [28], in assay [1] and in [29] was “inactive” each time.
`Cc1cc2c(s1)c1cnn(Cc3cccc(C)c3F)c(=O)c1n2C`: the Potency entry in [1] and in assay [14] was “inactive” each time.
Turning to `CC(=O)NC(c1cccs1)c1cc(Cl)c2ccccc2c1O` (centres undefined), the Potency result in assay [1] and in assay [13] was “inactive” throughout. Besides, the outcome in [9] and in assay [10] was “inactive” in each case. Further, the Potency in assay [11] was 12 µM (active).
For `NC(=O)C1CCN(c2nc(-c3ccc4c(c3)CCO4)cs2)CC1`, the Potency entry in assay [1] and in [14] was “inactive” in each case.
For the molecule `O=C(CSc1nc2ccccc2n1CCc1ccccc1)c1ccc(O)c(O)c1`, the Potency entry in [1] and in assay [11] was “inactive” each time. Besides, the Potency in assay [13] was 6.01 µM (active). Besides, the outcome in assay [9], in assay [12] and in assay [30] was “inactive” each time.
